High-throughput results (PubChem)
AMA1-RON2 inh: disrupts binding of P. falciparum AMA1 to RON2 | AlphaScreen AMA1-biotinylated RON2 peptide binding | Potency, µM (top dose mostly 58.2 µM), inactives show top-dose activity change, negative = inhibition, most hits filed as inhibitors | 360,000 tested, 0.2% active;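 note: potency is the fitted concentration of half-maximal effect; 0% = vehicle wells and -100% = peptide control; nearly all actives have a fitted effect of over 45% in size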
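AMA1 (3D7) with his tag at 25 nM final met compounds first, then biotinylated RON2 peptide at 25 nM; detection used donor plus acceptor beads, 10 µg/mL apiece, read by AlphaScreen after 30 min at room temperature.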
Pf growth 48h: inhibits P. falciparum growth in the first generation, 48 h. P. falciparum luciferase growth in erythrocytes, 48 h. Potency, µM (top dose mostly 28.7 µM), for the others: at the highest dose activity change, negative = inhibition, actives largely listed as inhibitors. 310,000 tested, 5.9% active. AID 504832; note: potency is the fitted concentration of half-maximal effect; % is set by controls: 0 for no effect and ±100 for the full control effect
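Cell-based growth assay: transgenic P. falciparum expressing firefly luciferase, cultured in red cells within RPMI 1640 containing 0.5% w/v Albumax, 24 mM bicarbonate and gentamycin. A drop in luciferase activity indicates inhibition.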
CHX counter: counter-screen hit for Shiga toxin inhibitors, cycloheximide; 300,000 tested, 12% active; AID 2314; max response, %; cell reporter, cycloheximide protein synthesis inhibition counterscreen; in the data active = max response mostly above about 13%, no sharp cut-off; inactive = mostly below about 14%; note: read at 38.3 µM for the half of the compounds with a filed dose; 0% is about no effect
HCV inh: inhibitors of hepatitis C virus infection. Huh7.5.1 HCVcc-Cre infection, luciferase reporter, 44 h. Potency, µM (top dose mostly 41.8 µM), inactives show at the highest dose activity change, negative = inhibition, actives largely listed as inhibitors. 340,000 tested, 3.4% active. AID 651820; note: potency is the fitted concentration of half-maximal effect; % is set by controls: 0 for no effect and ±100 for the full control effect
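1,000 cells/well; 4 h culture; + compound; + HCVcc-Cre (~0.5 moi); 44 h; luciferase substrate, RT 15 min; read 15 sec.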
Pf growth 96h: inhibits malaria parasite growth, 96 h; 320,000 tested, 6.9% active; P. falciparum luciferase reporter growth, 96 h; Potency, µM (top dose mostly 28.7 µM), for the others: at the top dose activity change, negative = inhibition, actives largely listed as inhibitors; note: potency is the fitted concentration of half-maximal effect; % is set by controls: 0 for no effect and ±100 for the full control effect
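Two parasite generations (96 h, 37 C, 5% CO2) of compound exposure in infected erythrocytes (0.05% parasitemia, 2% hematocrit). Luciferase-reporter P. falciparum; decreased luminescence indicates inhibited growth, aimed at apicoplast-acting delayed death.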
Shiga toxin inh: inhibitors of Shiga toxin in Vero cells | inhibition, % at 38.7 µM | Vero cells, Shiga toxin protein synthesis inhibition reporter | 290,000 tested, 9.2% active; in the data active = inhibition mostly above about 28%, no sharp cut-off; inactive = mostly below about 43%; note: 0% is about no effect
* marks the source's active call; other numbers are inactive results. Sampled rows, rich in hits. Any-hit rate of the full collection: about 21%. Unless noted, calls come from the whole dose curve; as a rule, active = well fitted curve in the direction sought with a large enough effect; inconclusive = small, poorly fitted or top-dose-only effect, or another doubt; inactive = no such curve, though single readings can be large; an effect the other way counts as inactive or inconclusive.

CC12CCC3c4ccc(O)c([N+](=O)[O-])c4CCC3C1CCC2=O (stereo not drawn) was read as AMA1-RON2 inh -3%.
For CC(C)(C)[C@@H]1CCC(=O)N(CC[C@H](Sc2ccccc2)c2ccccc2)CC1 the results were AMA1-RON2 inh 0%, Pf growth 48h inconclusive, CHX counter 1, HCV inh -11%, Pf growth 96h inconclusive and Shiga toxin inh 6.
Screening CCOc1ccc(C(C)NC(=O)c2ccc3c(c2)NC(=O)C(C)S3)cc1OCC (stereo not drawn) returned AMA1-RON2 inh 10%, Pf growth 48h 2.3µM*, HCV inh -1% and Pf growth 96h 1.9µM*.
For O=C(NC(=S)Nc1ccc2c(c1)OCCO2)c1cccc2ccccc12 the results were AMA1-RON2 inh 25%, Pf growth 48h 50%, CHX counter 37*, HCV inh -23%, Pf growth 96h 41% and Shiga toxin inh 76*.
Cc1ccc(-n2nnnc2Sc2nc([N+](=O)[O-])nn2C)c(C)c1 was read as AMA1-RON2 inh 0% and HCV inh -9%.
CCCCOc1ccc(C)cc1CN(CCO)CCO was read as AMA1-RON2 inh -5%, CHX counter 10, HCV inh 3%, Pf growth 96h 3% and Shiga toxin inh 21.
Screening CCCOc1ccc(/C=N/NC(=O)CSc2ccccn2)cc1OC returned AMA1-RON2 inh -8%, Pf growth 48h 38%, CHX counter 36*, HCV inh -13%, Pf growth 96h 81% and Shiga toxin inh 85*.
Screening CC(C)C(N)c1csc(NC(=O)Nc2ccc(OC(F)(F)F)cc2)n1 (stereo not drawn) returned AMA1-RON2 inh 103%.
CCCCCCN1C=CC(=C2C(=O)c3ccccc3C2=O)C=C1 was read as AMA1-RON2 inh -6%, Pf growth 48h -17%, CHX counter 37*, HCV inh 3%, Pf growth 96h 137% and Shiga toxin inh 46*.
Screening O=C1CCCCN1CCCC(=O)N1CCCC(Nc2ccc(F)c(F)c2)C1 (stereo not drawn) returned AMA1-RON2 inh -4%, Pf growth 48h -13%, CHX counter 7, HCV inh 11%, Pf growth 96h 70% and Shiga toxin inh -31.
Screening O=c1nc(Nc2ccccc2)oc2ccccc12 returned AMA1-RON2 inh -15%, Pf growth 48h 73%, CHX counter 38*, HCV inh 3%, Pf growth 96h 88% and Shiga toxin inh 53*.
`Cc1nc2ccccc2c(=O)n1/N=C/c1ccc(O)cc1` gave AMA1-RON2 inh 2%, Pf growth 48h -6%, CHX counter 1, HCV inh 13%, Pf growth 96h 53% and Shiga toxin inh 17.
`COc1ccc(CCN(C)Cc2ccc(C(=O)Nc3ccccc3)cc2)cc1OC` gave AMA1-RON2 inh 0%, Pf growth 48h inconclusive, CHX counter 16, HCV inh 10µM*, Pf growth 96h inconclusive and Shiga toxin inh -24.
For CC(C#N)(Cc1ccccc1)Nc1ccccc1 (stereo not drawn) the results were AMA1-RON2 inh 10% and HCV inh 18%.
For CCc1c(C)sc(NC(=O)CN2CCN(C(=O)c3ccco3)CC2)c1C(=O)OC the results were AMA1-RON2 inh -2%, Pf growth 48h inconclusive, CHX counter 16*, HCV inh 11µM*, Pf growth 96h 19% and Shiga toxin inh 37.
For COc1ccc(CC(=O)n2nc(-c3ccc(Cl)cc3)nc2NCc2ccco2)cc1 the results were AMA1-RON2 inh -12%, Pf growth 48h 34%, CHX counter 23*, HCV inh -16%, Pf growth 96h 153% and Shiga toxin inh 63.
Screening CCOc1cc(C)ccc1OCc1nnc(SCC(=O)c2cccc([N+](=O)[O-])c2)n1C returned AMA1-RON2 inh -19%, Pf growth 48h inconclusive, CHX counter 1, HCV inh inconclusive, Pf growth 96h 12µM* and Shiga toxin inh -10.
`O=C(C1CC(=O)N(c2ccc(Cl)cc2)C1)N1CCOCC1` (stereo not drawn) gave AMA1-RON2 inh -5%, Pf growth 48h 10%, CHX counter -2, HCV inh 10%, Pf growth 96h 30% and Shiga toxin inh -18.
`Cc1ccccc1NC(=O)CCN1CCc2ccccc2C1` gave AMA1-RON2 inh -7%, Pf growth 48h inconclusive, CHX counter -1, HCV inh 6%, Pf growth 96h -43% and Shiga toxin inh -17.
Screening O=C(O)CCCCCN1C(=O)C2CCCCC2C1=O (stereo not drawn) returned AMA1-RON2 inh -22%, Pf growth 48h 4%, CHX counter -2, HCV inh -4%, Pf growth 96h 9.3µM* and Shiga toxin inh -3.
Screening Clc1ccc(C2=NCCN2)cc1 returned AMA1-RON2 inh -2%, Pf growth 48h -29%, CHX counter -2, HCV inh 12%, Pf growth 96h 1% and Shiga toxin inh 5.
O=C(CN1C(=O)C(=O)c2ccccc21)c1ccccc1 was read as AMA1-RON2 inh 1%, Pf growth 48h 17%, CHX counter -2, HCV inh 10%, Pf growth 96h -10% and Shiga toxin inh -5.
For CCCc1noc2c1/C(=N\O)CC(c1ccccc1)C2 (stereo not drawn) the results were AMA1-RON2 inh 4%, Pf growth 48h 9.3µM*, CHX counter -2, HCV inh -1%, Pf growth 96h inconclusive and Shiga toxin inh 12.
`O=C(CN1C(=O)NC2(CCCC2)C1=O)Nc1cc(S(=O)(=O)N2CCOCC2)ccc1OCC(F)(F)F` gave AMA1-RON2 inh -6%, Pf growth 48h -7%, CHX counter 1, HCV inh 2%, Pf growth 96h 10% and Shiga toxin inh -3.
CCOc1ccc(NC(=O)c2ccc(NS(=O)(=O)c3cccs3)cc2)cc1 was read as AMA1-RON2 inh -11%, Pf growth 48h -3%, CHX counter 10, HCV inh -13%, Pf growth 96h 0.83µM* and Shiga toxin inh 21.
`COc1cc2nc(C3CCC3)nc(N3CCN(c4ccccc4OC)CC3)c2cc1OC` gave AMA1-RON2 inh inconclusive, Pf growth 48h 13µM*, CHX counter -5, HCV inh 3.2µM*, Pf growth 96h inconclusive and Shiga toxin inh -2.
Screening N=c1c(C(=O)NC2CCCC2)cc2c(=O)n3ccccc3nc2n1CCN1CCOCC1 returned AMA1-RON2 inh 18%, Pf growth 48h 13%, CHX counter -3, HCV inh -16%, Pf growth 96h inconclusive and Shiga toxin inh -14.
